# Source: PubChem BioAssay
# PostGolgi yeast = phenotypic screen on post-Golgi transport, primary screen; post-Golgi transport phenotypic cell assay; inhibition, % at 10 µM; 0.9% of 98,000 active;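 note: yeast cells grown in 1536-well plates; yeast grown about 18 h at 30C before absorbance read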
# CYP2C9 activ = human CYP2C9 activators, primary screen, biochemical, luminescence. Cytochrome P450 2C9 (Homo sapiens), P11712. recombinant CYP2C9, luciferin-H conversion; hits give high values; factor 1 = untreated enzyme, 0 = blocked. activation factor at 5 µM. 1.4% of 96,000 active. AID 1024, 2008;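 active = activation factor of 2 or more for CYP2C9 at a 5 µM dose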;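 note: 0 = sulfaphenazole-blocked wells and 1 = vehicle-only wells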
# Target sequence (P11712 whole entry, looked up): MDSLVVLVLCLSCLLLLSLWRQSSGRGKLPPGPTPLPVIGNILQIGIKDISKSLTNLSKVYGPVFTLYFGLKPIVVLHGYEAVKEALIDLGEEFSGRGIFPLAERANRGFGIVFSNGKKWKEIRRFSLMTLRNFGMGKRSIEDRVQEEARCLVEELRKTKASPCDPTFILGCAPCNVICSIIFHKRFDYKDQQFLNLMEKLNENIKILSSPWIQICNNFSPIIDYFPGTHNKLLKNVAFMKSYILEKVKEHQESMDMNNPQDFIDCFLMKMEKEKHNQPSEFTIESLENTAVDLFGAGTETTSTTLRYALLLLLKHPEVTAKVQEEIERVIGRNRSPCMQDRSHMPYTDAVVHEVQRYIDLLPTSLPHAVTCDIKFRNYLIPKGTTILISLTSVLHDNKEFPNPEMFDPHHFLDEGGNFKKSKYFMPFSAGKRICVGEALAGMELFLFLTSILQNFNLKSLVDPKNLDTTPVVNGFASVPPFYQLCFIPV
# CYP2C19 activ = human CYP2C19 activators, primary screen, biochemical, luminescence. Cytochrome P450 2C19 (Homo sapiens), P33261. recombinant CYP2C19, luciferin-H EGE luminescence; hits give high values; 0 = fully inhibited enzyme, 1 = untreated enzyme. activation factor at 5 µM. 96,000 tested, under 10 active. AID 1025, 2008;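 active = activation factor of at least 2 at 5 µM in the primary screen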;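 note: 0 = wells with 2.5 mM tranylcypromine and 1 = vehicle-only wells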
# CYP2C9 inhib = blockers of cytochrome P450 2C9 activity – biochemical, luminescence, ADME assay, primary screen. P11712. CYP2C9 Supersomes, luciferin-H conversion. inhibition, % at 5 µM. 20% of 96,000 active. AID 777, 2007;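 active = blocking of liver enzyme CYP2C9 beyond about 50% at 5 µM, limit read from the data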
# CYP2C19 inhib = blockers of cytochrome P450 2C19 activity – biochemical, luminescence, ADME assay, primary screen; P33261; CYP2C19 Supersomes, luciferin-H EGE luminescence, 30 min; inhibition, % at 5 µM; 21% of 96,000 active; AID 778, 2007;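 active = CYP2C19 inhibition above a set limit at 5 µM in the primary screen, cut at about 50% in these data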;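 note: plate controls were negative control wells for no effect and 2.5 mM tranylcypromine positive control for full effect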
# PostGolgi ctrl = growth inhibition of yeast control strain, primary screen, counter-screen for post-Golgi transport modulator project. efflux-deficient yeast background strain, growth absorbance A615, 16 h. 5% of 98,000 active. AID 738, 2007. inhibition, % at 10 µM
# * = called active by the depositor; x = no result shown. An excerpt weighted towards active compounds, which were near 32% of everything screened. Cut-off read from the data, not from the text of the source, unless noted: active = inhibition above about 30%; inactive = the rest.
SMILES,PostGolgi yeast,CYP2C9 activ,CYP2C19 activ,CYP2C9 inhib,CYP2C19 inhib,PostGolgi ctrl
O=C(c1ccco1)N1CCN(c2nc(C3CC3)nc3sc4c(c23)CCCC4)CC1,12.1,0.3,0.6,70.1*,35.9,15.4
N#Cc1c(N)c(C#N)c(-c2ccc3c(c2)OCO3)c2c1CCCC2,6.0,1,1,-1.6,-1.7,18.7
Cc1cc(NS(=O)(=O)c2ccc(CC(C)C)cc2)no1,-3.0,0.1,0.3,90.0*,72.5*,28.9
CCCC(C)C(=O)Nc1nc(C)c(-c2csc(Nc3cc(OC)ccc3OC)n2)s1 (configuration not stated),2.9,0.5,0.8,53.4*,21.9,20.9
COc1ccc(S(=O)(=O)NC(C(C)C)C(C)C)cc1OC,-3.4,x,x,x,x,1.9
COc1ccc(OC)c(NS(=O)(=O)Cc2ccccc2)c1,14.7,1.4,0.1,-36.5,94.2*,4.1
Cc1ccc(NCc2nnc(SCC(=O)N3CCCc4ccccc43)o2)c(C)c1,-3.6,0.9,1,8.8,4.2,23.3
CC1=NN(c2ccccc2)C(=O)C1C(=O)c1ccc(Cl)cc1 (configuration not stated),-2.7,0.1,1,93.1*,-3.7,-5.1
CCOc1ccccc1-c1nnc(SCC(=O)Nc2ccccc2)o1,-5.8,2.4*,0.6,-137.9,41.2,43.3*
CCOc1ccc(C2OC34CCCCC3C(C#N)(C#N)C2(C#N)C(=N)O4)cc1OC (configuration not stated),-8.6,1.1,0.9,-10.9,8.4,12.0
COCCCNC(=O)/C=C/c1ccc(Cl)cc1,6.0,1,1.1,-1.7,-9.7,6.4
Cn1c(Cc2cccc3ccccc23)nnc1SCC(=O)N1CCN(c2ccccc2)CC1,-9.5,1.7,0.9,-68.2,12.0,7.7
CC(C)(C)N(Cc1ccccc1)C(=O)CSc1nnc(CNc2ccc(F)cc2)o1,15.7,0.8,0.8,24.3,17.3,18.8
CCCCCC(=O)Nc1nc(C)c(-c2csc(Nc3cc(Cl)ccc3OC)n2)s1,-2.4,0.7,0.9,33.6,5.6,8.5
COc1ccc(OC)c(-c2nc(C(N)=O)c3[nH]c(=O)n(-c4ccc(F)cc4)c3n2)c1,-7.3,0.5,0.8,53.8*,18.3,5.5
CCOC(=O)C(C)Oc1ccc2c(C)cc(=O)oc2c1C(C)=O (configuration not stated),33.0*,0.9,0.4,6.6,58.2*,2.8
Cc1ccc2nc(-c3ccc(Br)o3)oc(=O)c2c1,35.7*,0.9,0.9,8.0,8.5,8.9
COc1ccc(Cn2c(=O)n(Cc3ccco3)c(=N)c3c4c(sc32)COC(C)(C)C4)cc1,12.2,0.1,0.4,91.2*,61.1*,14.5
CCC(C)Oc1nc(C)cc(C)c1S(=O)(=O)c1ccccc1C (configuration not stated),-6.2,0.6,0.6,37.5,39.5,15.9
CNS(=O)(=O)c1cccc(C(=O)OC2CCCCC2=O)c1 (configuration not stated),1.3,1.1,0.7,-12.4,29.3,13.8
Cc1ccc(NC(=O)CSc2nnc(-c3ccc(S(=O)(=O)N4CCCC4)cc3)o2)cc1C,-5.8,0.5,0.8,53.5*,24.8,-2.3
COc1ccc(C2c3c(ccc4ccccc34)Oc3ncn4nc(CO/N=C/c5ccccc5)nc4c32)cc1 (configuration not stated),-0.7,0.4,1,56.1*,-0.3,0.0
CCCC(=O)NC(C)c1nc2ccccc2n1CC (configuration not stated),-0.2,1.4,0.7,-36.2,29.2,9.6
CCCCSc1nnc(CSc2nc3nc(C)cc(C)n3n2)o1,7.4,0.9,0.6,6.5,40.3,-2.2
Cc1cc(Nc2ccc(Br)cc2)n2nc(C)nc2n1,2.9,x,x,x,x,0.5
SMILES,PostGolgi yeast,CYP2C9 activ,CYP2C19 activ,CYP2C9 inhib,CYP2C19 inhib,PostGolgi ctrl
N#CC(C#N)=CC1=C2OC(c3ccccc3)=CC(c3ccccc3)=C2CCC1,-3.1,0.2,0.6,79.2*,40.1,-0.8
CC1(c2ccccc2)NC(=O)N(CCN2C(=O)c3ccccc3C2=O)C1=O (configuration not stated),1.2,0.3,0,66.7*,96.1*,4.9
CCOC(=O)c1c(C2COc3ccccc3O2)csc1NC(=O)c1ccccc1 (configuration not stated),-4.1,0.3,0.8,70.8*,16.9,1.4
CC(C)CN(CC(C)C)S(=O)(=O)N1CCC(C(=O)NCCc2ccc(Cl)cc2)CC1,-4.1,0.5,0.5,53.5*,54.5*,7.3
Cc1cc(C(=O)OCn2nnc3ccccc3c2=O)c(C)n1-c1ccccc1,25.1,0.2,0.2,84.4*,77.5*,30.0
C=CCn1c(COc2ccc3c(c2)CCCC3)nnc1SCC(=O)Nc1cccc(SC)c1,1.8,0.5,0.7,50.6*,29.4,6.5
O=C1CC(N(O)c2ccccc2)C(=O)N1Cc1ccccc1 (configuration not stated),1.1,1,0.2,1.2,78.1*,1.7
COc1ccc(CC(=O)Nc2nnc(SCc3ccccc3)s2)cc1S(=O)(=O)N1CCOCC1,-11.0,0.1,0.1,90.4*,90.7*,16.2
COc1ccccc1NC(=O)/C(C#N)=C/C=C/c1ccco1,-5.2,3*,1,-203.2,-3.7,2.5
CSc1ccc(S(=O)(=O)N2CCCC2)cc1,6.1,x,x,x,x,6.9
O=C(c1ccc(Br)s1)N1CCN(C/C=C/c2ccccc2)CC1,0.2,0.9,0.8,6.9,18.2,28.0
O=C(Nc1nccs1)c1cc2c(s1)CCCCC2,-10.1,0.7,0.7,33.3,31.3,26.2
CC(C)CNC(=S)NNC(=O)c1csc2ccccc12,-2.2,1.1,0.8,-7.5,23.5,-4.2
COc1ccccc1CN1CC(C(=O)NCc2cccnc2)CC1=O (configuration not stated),12.2,1,0.9,0.7,7.9,2.1
Cc1ccc(-c2nc3ncccn3c2Nc2ccc3c(c2)OCO3)o1,-0.7,x,x,x,x,-2.9
COc1ccc2oc(=O)c(C(=O)N3CCN(c4ccccc4C)CC3)cc2c1,3.2,1,1,-0.5,0.7,8.4
CCOC(=O)N1CCN(C(=O)c2ccc3c(=O)n(CCc4ccccc4)c(=O)[nH]c3c2)CC1,9.9,0.8,0.5,16.8,48.6,-2.2
O=C(CN1C(=O)C2CC=C(Cl)CC2C1=O)NCc1ccccc1 (configuration not stated),3.8,0.9,0.9,14.8,6.0,5.7
O=C(c1ccccc1)N1CCN(C2CCCCCC2)CC1,-10.8,1,0.8,-2.9,17.0,6.2
